Compound activity: PubChem BioAssay, several laboratories
A selection: hits, their analogues and other compounds. The true share with any hit is near 2%.
PGE2 EP2 inh – EP2 receptor (human) inhibition; P43116; C6 glioma cells expressing human EP2, cAMP TR-FRET; cells stimulated with saturating PGE2; inhibition, % at 25 µM; 260,000 compounds, 0.52% hits;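 active = percent inhibition above 40 after rounding to a whole number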;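 also: rat C6 glioma host cells with rolipram phosphodiesterase inhibitor present; the protocol text gives 20 µM as final concentration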
Target sequence (P43116 whole entry, looked up): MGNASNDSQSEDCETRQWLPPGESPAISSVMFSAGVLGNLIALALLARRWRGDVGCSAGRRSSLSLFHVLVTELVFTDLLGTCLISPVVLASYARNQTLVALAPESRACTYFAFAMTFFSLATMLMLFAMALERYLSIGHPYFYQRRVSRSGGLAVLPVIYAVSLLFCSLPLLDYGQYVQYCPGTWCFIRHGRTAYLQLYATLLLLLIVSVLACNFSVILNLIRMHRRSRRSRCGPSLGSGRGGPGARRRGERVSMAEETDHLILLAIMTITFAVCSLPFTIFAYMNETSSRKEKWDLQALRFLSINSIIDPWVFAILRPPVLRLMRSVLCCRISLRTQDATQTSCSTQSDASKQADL
S1P4 ag – agonists of human S1P4 receptor; O95977; S1P4-expressing cell line, agonist reporter assay; activation, % at 4.98 µM; 220,000 compounds, 0.35% hits; AID 1509; in the data active = activation above about 11%;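 also: 0% = DMSO vehicle and 100% = reference agonist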
S1P4 antag – human S1P4 receptor antagonism; O95977; S1P4-expressing cells, antagonist mode, reporter read-out; inhibition, % at 4.98 µM; 220,000 compounds, 0.26% hits; AID 1510; in the data active = inhibition above about 29%;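 also: 0% = wells stimulated with agonist and 100% = vehicle wells without agonist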
EP2 modulator – modulates human prostaglandin E2 receptor EP2 signaling. EP2-expressing cells, cAMP HTRF FRET, PGE2 co-stimulation. induction, % at 25 µM. 260,000 compounds, 0.83% hits. AID 940;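 active = compounds whose cAMP rise, as percent of the full-agonist control response, exceeds 60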;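 also: rat C6 glioma line stably carrying human EP2 under a CMV promoter; the protocol text gives 20 µM as final concentration; 100% = response of wells given 1 µM PGE2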
S1P3 antag – blocks the human S1P3 receptor | Q99500 | CHO S1P3 NFAT-BLA reporter, FRET fluorescence, antagonist mode | inhibition, % at 4.98 µM | 170,000 compounds, 0.27% hits | AID 485;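 active = inhibition above the plate cutoff, the mean inhibition of test wells on that plate plus 3 SD, cut at about 28% in these data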;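 also: cells challenged with S1P at its EC80 of 0.8 µM; blue over green emission ratio from cleaved BLA substrate after 4 h stimulation; 0% = S1P-stimulated wells and 100% = unstimulated DMSO-only wells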
* marks the source's active call; other numbers are inactive results; . = no result shown.

SMILES	PGE2 EP2 inh	S1P4 ag	S1P4 antag	EP2 modulator	S1P3 antag
O=C(Nc1ccc(F)cc1F)c1c(C(F)(F)F)ccnc1Oc1cccc(C(F)(F)F)c1	9	-1	11	9	19
COc1cccc(CC2(CO)CCCN(Cc3ccccc3-c3ccco3)C2)c1 (centres undefined)	1	2	-15	63*	-4
CCOC(=O)c1c(-c2ccc(C)o2)csc1NC(=O)CN1CCOCC1	11	1	-5	33	.
N#Cc1n[nH]nc1Cl	3	.	.	-14	.
O=C(Nc1ccc(Cl)cc1)Nc1ccccc1C(=O)NCc1ccco1	7	1	-7	1	54*
CNc1oc(-c2ccccc2)nc1C#N	12	0	-12	6	17
Cc1ccc(C(=O)O)cc1NC(=S)NC(=O)Cc1ccccc1	9	0	-2	2	.
COc1ccc(N2CC(O)=C(c3nc(-c4ccc(Br)cc4)cs3)C2=N)cc1	48*	2	-4	-32	-12
Cc1cc(C(F)(F)F)nn1CC(=O)NNC(=S)Nc1ccc(Cl)cc1	196*	0	-4	2	.
CC1=CC(C)(C)N(C(=O)CSc2nnc(N)s2)c2cc(C)c(C)cc21	3	-3	-27	62*	.
CCn1c(COc2ccc(OC)cc2)nnc1SCC(=O)Nc1ccc(Br)cc1	6	.	.	-27	.
CCOC(=O)c1c(NC(=O)Nc2ccccc2)sc(C)c1C	10	0	-6	62*	.
Cn1c(=S)c2[nH]c(SCCN3C(=O)c4ccccc4C3=O)nc2n(C)c1=O	41*	.	.	21	.
CC(C)=N/N=C(\N)SCc1ccccc1	6	1	-11	18	-14
CC(C)c1nc(NCCc2ccccn2)c2nnn(Cc3ccccc3F)c2n1	5	.	.	39	.
CCN1CCc2c(sc(NC(=S)NC(=O)c3ccc(Cl)cc3)c2C(N)=O)C1	41*	1	-15	-59	9
CCn1c(COc2ccc(Br)cc2)nnc1SCC(=O)Nc1cccc(C(C)=O)c1	6	.	.	-8	.
COc1cccc(CC2(CO)CCCN(Cc3ccc(-c4ccco4)cc3)C2)c1 (centres undefined)	3	3	-6	-36	-6
COC(=O)[C@H]1CN(C(=O)Cn2cnnn2)C[C@@H]1c1ccc(F)cc1	.	.	.	-21	.
COC(=O)CSc1nc2ccc(NC(=O)CSc3nnnn3Cc3ccccc3)cc2s1	48*	-1	7	-43	-17
Cc1cccc(-c2n[nH]c(=S)n2C)c1	3	0	10	-26	16
O=c1c2ccccc2[nH]c(=S)n1CCCN1CCN(C2CCCCC2)CC1	12	1	-4	2	70*
CCSc1nc(-c2ccccc2)c(C#N)c(=O)[nH]1	50*	1	0	45	-18
O=C1c2cccc3c([N+](=O)[O-])ccc(c23)C(=O)N1c1nccs1	55*	0	99*	-26	.
Cc1c(C(=O)NC(c2ccccc2)c2cccnc2)oc2c(C)cccc12 (centres undefined)	8	.	.	34	.
SMILES	PGE2 EP2 inh	S1P4 ag	S1P4 antag	EP2 modulator	S1P3 antag
O=S(=O)(c1ccccc1)N1CCN(c2nc(-c3cccs3)nc3ccccc23)CC1	6	1	-7	44	13
CC12CCC(C(=O)N(CSC(=S)N/N=C\c3ccccc3)C1=O)C2(C)C (centres undefined)	.	-2	-10	31	.
Cc1c(C(=O)N2CCCCC2)sc(NC(=O)c2ccccc2Cl)c1C#N	19	.	.	2	.
CC(C)(C)NC(=O)CSc1nc2cc3c(cc2cc1Cc1ccccc1)OCO3	10	.	.	81*	.
CCC(C)NC(=O)c1cc2nc(-c3ccco3)cc(C(F)(F)F)n2n1 (centres undefined)	8	.	.	-9	.
COc1ccc(C(c2nnnn2Cc2ccc(F)cc2)N2CCN(C3CCCC3)CC2)c(OC)c1 (centres undefined)	11	.	.	-18	.
Cc1ccc(-c2ccc(/C=C3\C(=O)ON=C3c3ccccc3)o2)c([N+](=O)[O-])c1	23	0	4	-12	.
C=C[C@@]1(C)CC(=O)[C@@]2(O)[C@](C)(O1)[C@@H](OC(C)=O)[C@@H](O)C1C(C)(C)CC[C@H](O)[C@@]12C (some centres undefined)	8	.	.	104*	.
O=C(CSc1nc2ccccc2cc1Cc1ccccc1)Nc1nccs1	18	.	.	64*	.
O=CN/C=C/c1cc(O)ccc1O	111*	1	21	-44	-10
Cc1cc(-c2ccc(Br)s2)nc(-n2cccc2)n1	23	-2	13	49	3
O=C(NCCn1cccn1)c1ncoc1-c1ccc(F)cc1	6	.	.	-50	.
